Laboratory results as given in PubChem BioAssay AID2314 (National Center for Advancing Translational Sciences (NCATS), 2010).
“And” between values parts separate entries of the source, which are not always exact repeats. Equal entries are not always repeated. Screen size: about 300,000 compounds; about 37,000 (12%) were called active. Rule as the data show it: active = max response mostly above about 13% (no sharp cut-off); inactive = mostly below about 14%. This excerpt belongs to a sample that is enriched for actives.

Test: Cycloheximide Counterscreen for Small Molecule Inhibitors of Shiga Toxin; also: read at 38.3 µM for the half of the compounds with a filed dose; 0% is about no effect
Settings: cell reporter, cycloheximide protein synthesis inhibition counterscreen; stronger effect = higher value

Row | Structure (SMILES) | max response
1 | CCCCNC(=O)N(O)C1N(/N=C/c2ccc(N(C)C)cc2)C(=S)SC1(C)C (stereo not given) | -1.87% (inactive)
2 | Cc1ccc(-c2ccnc3[nH]n(-c4ccccc4)c(=O)c23)cc1 | 4.53% (inactive)
3 | CC(C)(C)C(=O)Nc1ccc(C(=O)N/N=C/c2ccccc2OC(=O)c2ccc(Cl)cc2Cl)cc1 | 3.79% (inactive)
4 | Cc1ccc(CSc2nc3[nH]ncc3c(=O)[nH]2)cc1 | 44.4% (active)
5 | CCOC(=O)C1C(c2ccc(O)cc2)NC(=O)NC1(O)C(F)(F)F (stereo not given) | -1.88% (inactive)
6 | CN(C)c1ccc(/C=N/NC(=O)C(O)c2ccc(Br)cc2)cc1 (stereo not given) | 8.48% (inactive)
7 | Cn1c(=O)n(C)c2cc(S(=O)(=O)N3CCCc4ccccc43)ccc21 | -0.606% (inactive)
8 | COc1ccc(Cn2c(=O)sc3ccccc32)cc1OC | -0.76% (inactive)
9 | Cc1ccc(C)c(NC(=O)C2Cc3ccccc3CN2C(=O)OCc2ccccc2)c1 (stereo not given) | -3.28% (inactive)
10 | COc1ccc(-c2n[nH]c3c2CN(C(=O)c2ccc(F)cc2)CC3)cc1 | 9.17% (inactive)
11 | S=C(NCc1ccc2c(c1)OCO2)NCc1ccco1 | 28.4% (active)
12 | CC1(C)C=C2[C@H]3CC[C@@H]4[C@@]5(C)CCC(=O)C(C)(C)[C@@H]5CC[C@@]4(C)[C@]3(C)CC[C@@]2(C(=O)O)CC1 | 4.36% (inactive)
13 | Cc1ccc(-c2nnc(SC(C)C#N)n2N)cc1 (stereo not given) | 5.06% (inactive)
14 | O=S(=O)(c1cccc(-c2nnc3n2CCCCC3)c1)N1CCOCC1 | -0.622% (inactive)
15 | CCOC(=O)CSc1nc2ccc(C)cc2[nH]1 | 17% (active)
16 | COC(=O)c1ccccc1NC(=O)Cc1ccccc1OC | -2.67% (inactive)
17 | Brc1cccc(-c2nnc3n2CCC3)c1 | -1.45% (inactive)
18 | CCOc1ccc(S(=O)(=O)Nc2nc3cc(OC)ccc3s2)cc1 | -4.35% (inactive)
19 | O=C(Nc1ccc2ccccc2c1)Nc1ccc2snnc2c1 | 14.6% (inactive)
20 | O=C(Nc1ccc(S(=O)(=O)N2CCCC2)cc1Cl)C1=COCCO1 | -1.75% (inactive)

Row | Structure (SMILES) | max response
21 | Cc1ccc(N(CC(=O)NC2CCCCC2)C(=O)CCCC(=O)Nc2ccccn2)c(C)c1 | -2.99% (inactive)
22 | Cc1cc(C)n(CCNS(=O)(=O)c2ccc(Cl)cc2)n1 | -1.13% (inactive)
23 | COc1ccc(S(=O)(=O)N(C)CC(=O)NCCCN2CCOCC2)cc1Cl | -1.58% (inactive)
24 | CC(C)(C)Nc1c(N)c(=O)oc2ccccc12 | -1.31% (inactive)
25 | Cn1c(=O)n(C)c2cc(C(=O)Nc3ccc4c(c3)OCO4)ccc21 | 21.7% (active)
26 | Cc1ccc(C23CC4CC(CC(C(=O)NCC(=O)O)(C4)C2)C3)cc1 | -6.43% (inactive)
27 | Cc1nnnn1/C(=C\c1ccccc1)C(=O)OCC(=O)N1CC2(C)CC1CC(C)(C)C2 (stereo not given) | -5.53% (inactive)
28 | Cc1sc2nc(CSCC(=O)Nc3c(Cl)cccc3Cl)[nH]c(=O)c2c1C | 13.5% (inactive)
29 | O=C(C1CCCO1)N1CCN(C(=S)Nc2cccc(Cl)c2)CC1 (stereo not given) | 2.71% (inactive)
30 | CCN(CC)CCn1c(/N=C/c2cc(Br)ccc2O)nc2ccccc21 | 8.52% (inactive)
31 | CC(C)N(C(=O)c1ccc(-c2ccccc2F)cc1)C(C)C | -2.02% (inactive)
32 | COc1cccc(CC2(CO)CCN(Cc3cnc(-c4cccc(C)c4)nc3)CC2)c1 | 10.3% (inactive)
33 | Cc1cccc(C(=O)OC(C)CN2CCCC2)c1 (stereo not given) | 6.5% (inactive)
34 | Cc1nnc(NC(=O)/C=C/c2ccco2)s1 | 25.7% (active)
35 | Cc1ccc(N=Cc2c(O)cc(C)oc2=O)c(C)c1 | -0.907% (inactive)
36 | CC(Oc1cccc(Cl)c1)C(=O)NC1CC(C)(C)NC(C)(C)C1 (stereo not given) | -2.91% (inactive)
37 | Cc1ccc(OCCCCc2c(C)n[nH]c2C)cc1 | 7.68% (inactive)
38 | c1ccc(CCN2CN=C(Nc3nc4ccccc4o3)NC2)cc1 | 13.2% (inactive)
39 | O=C(Nc1ccc2oc(-c3ccc4ccccc4c3)nc2c1)c1cccs1 | 42.5% (active)
40 | CNC(=O)c1nnc(Cc2ccc(Cl)cc2)o1 | 11.5% (inactive)

Row | Structure (SMILES) | max response
41 | COc1cc(CN2CCC(C(N)=O)CC2)ccc1OCc1ccccc1 | 34.9% (active)
42 | COc1ccc(NC(=S)N2N=CCC2c2ccccc2)cc1 (stereo not given) | 36.2% (active)
43 | CCc1ccc2c(c1)C1(NN=C(c3ccccc3)S1)C(=O)N2 (stereo not given) | 69.8% (active)
44 | O=C(Nc1ccccc1[N+](=O)[O-])C1C(c2ccccc2)=C1c1ccccc1 | -1.97% (inactive)
45 | Cn1c(CCNS(=O)(=O)c2ccc(F)cc2)nnc1SCc1cccnc1 | -3.41% (inactive)
46 | Cc1cc(C(F)F)n2nc(C(=O)Nc3ccc(S(=O)(=O)NC45CC6CC(CC(C6)C4)C5)cc3)nc2n1 | -6.02% (inactive)
47 | CNC(=O)c1[nH]cnc1C(=O)N[C@@H](CC(C)C)C(=O)OCc1ccccc1 | 0.929% (inactive)
48 | COc1ccc(/C=C(/NC(=O)c2ccco2)C(=O)Nc2ccc(C(C)=O)cc2)cc1 | 2.87% (inactive)
49 | CCCCOc1ccc(-c2nnc(-c3ccco3)o2)cc1 | 28.1% (active)
50 | Oc1c(Br)cc(/C=N/NC(=S)NCC2CCCO2)cc1Br (stereo not given) | 1.44% (inactive)
51 | O=C(NCc1ccc2c(c1)OCO2)c1cc2c(s1)CS(=O)(=O)C2 | -5.16% (inactive)
52 | O=C(C1CCCN(S(=O)(=O)c2ccc([N+](=O)[O-])cc2)C1)N1CCCCC1 (stereo not given) | 1.11% (inactive)
53 | O=C(CSc1ccccc1)Nc1nnc(/C=C/c2ccccc2)s1 | 0.905% (inactive)
54 | CCOC(=O)CN(C)Cc1c[nH]c2ccccc12 | 0.657% (inactive)
55 | COc1cccc(NC(=O)COc2cc(C)cc3oc(=O)cc(C)c23)c1 | -6.8% (inactive)
56 | Cc1cccc2cc3c(N)c(C(=O)N4CCCc5ccccc54)sc3nc12 | -2.83% (inactive)
57 | Cc1cc(=O)[nH]c(N/N=C/c2c(C)nn(-c3ccccc3Cl)c2Cl)n1 | 10.2% (active)
58 | CC1(C)COC(c2cccn2Cc2ccccc2Cl)=N1 | 2.16% (inactive)
59 | C=CC(COCc1ccccc1)N(Cc1ccccc1)S(=O)(=O)c1ccccc1Br (stereo not given) | -2.35% (inactive) and 5.45% (inactive)
60 | CC(=O)Nc1ccc(C(=O)CSc2nc3ccc(C)cc3[nH]2)cc1 | 19.9% (active)
